Laboratory results from PubChem BioAssay AID720513 (Broad Institute, 2013).
The whole screen tested about 2,100 compounds, of which about 480 (23%) were called active. About 5% were inconclusive and are not listed.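 Rule for the calls: active = fitted curve reaches 40% activation at or below the top valid concentration, in every replicate test; inconclusive = replicate tests disagree on the call; inactive = the rest, including activity in the opposite direction.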 The list is a sample of the results. Entries with a potency or affinity are not part of this list.

test: activators raising PGC1a acetylation in cells, dose response, cell-based, cherry-picked samples, set 6 (AID 720513); conditions: U2OS PGC1a acetylation AlphaLISA, overnight, 0 = neutral, -100 = inhibitor control; series mostly up to 19.5 µM; activation (acetylation increase): at the top concentration;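 note: cells made to overexpress flag tagged PGC1a plus GCN5 acetyltransferase by viral infection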

Activation (acetylation increase), inactive:
O=C(OCc1nc(-c2ccccc2)oc1COC(=O)c1ccco1)c1ccco1 -3.75%
Cc1cc(Cl)ccc1OCC(=O)Nc1cccc(S(=O)(=O)NC2=NCCCCC2)c1 7.74%
COc1ccc(N(CC(=O)Nc2ccccc2Cl)S(=O)(=O)c2ccc(C)cc2)cc1OC 7.4%
N#CC1=C(N)Oc2c(ccc3ccccc23)C1c1ccsc1 (stereo unspecified) -48.4%
C[C@H]1CN([C@@H](C)CO)C(=O)c2cc(C#Cc3ccccc3)cnc2O[C@@H]1CN(C)C(=O)c1ccccc1F -9.97%
c1cncc(CNc2ncnc3ccc(-c4ccoc4)cc23)c1 11.1%
COC(=O)c1cc(CN2C(=O)c3ccccc3C2=O)c(O)c([N+](=O)[O-])c1 36.6%
O=C(Nc1nc(-c2ccccn2)cs1)c1ccccc1-n1cnnn1 10.9%
O=C(Nc1ccccc1N1CCOCC1)C1(c2ccc(Cl)cc2)CCC1 19.7%
O=C(c1ccc(CN2CCOCC2)cc1)N1CCN(Cc2ccccc2)CC1 10.3%
C#CCN1C(=O)C(O)(CC(=O)c2ccc(OC)c(OC)c2)c2ccccc21 (stereo unspecified) 7.98%
CC(C)C#Cc1cnc2c(c1)C(=O)N([C@H](C)CO)C[C@H](C)[C@H](CN(C)C(=O)c1ccccn1)O2 3.01%
CCOc1ccc(N2CC(C(=O)Nc3ccc(S(=O)(=O)NCC4CCCO4)cc3)CC2=O)cc1 (stereo unspecified) 17.9%
O=C(c1cccc(N2C(=O)C3C4C=CC(C4)C3C2=O)c1)N1CCCc2ccccc21 (stereo unspecified) 8.25%
COc1ccc(F)cc1CN1CCN(CC(=O)N2CCc3ccccc32)CC1 -12.8%
C[C@H](CO)N1C[C@H](C)[C@@H](CN(C)C(=O)Nc2ccc(-c3cccs3)cc2)OCc2cnnn2CCCC1=O -3.11%
CCCc1cn(CC[C@@H]2CC[C@H](NC(=O)Nc3ccc4c(c3)OCO4)[C@@H](CO)O2)nn1 -8.84%
O=c1c2cn(Cc3ccc(F)cc3)c3ccc(F)cc3c-2nn1Cc1ccc(F)cc1 3.94%
FC(F)(F)c1ccc(Cl)c(-n2c(-c3cc(-c4ccco4)[nH]n3)n[nH]c2=S)c1 -12.5%
C[C@H](CO)N1C[C@H](C)[C@H](CN(C)Cc2ccncc2)OCc2cn(nn2)CCCC1=O 25.1% [at 21 µM]
COCC(=O)N1C[C@@H](C)[C@@H](OC)CN(C)C(=O)c2ccc(NC(=O)c3cnccn3)cc2OC[C@@H]1C -10.3%
CC(=O)n1nc2nc(C)cc(C)c2c1N -25.1%
CCS(=O)(=O)Nc1ccc2c(c1)C(=O)N(C)C[C@@H](OC)[C@H](C)CN(Cc1ccccn1)[C@@H](C)CO2 -1.3%
O=C(COC(=O)Cc1ccc(S(=O)(=O)N2CCOCC2)s1)NCCc1ccccc1 -11.5%
O=C(O)C1CCCN1S(=O)(=O)c1cc(Cl)ccc1Cl (stereo unspecified) 6.52%
C[C@@H]1CN([C@@H](C)CO)C(=O)CCCn2nncc2CO[C@H]1CN(C)S(=O)(=O)c1ccc(Cl)cc1 -1.78%
COCCCNC(=O)c1ccc(Cn2c(=O)c3ccccc3n(Cc3ccccc3C)c2=O)cc1 39.4%
CCCCN(CCCC)CCNC(=O)c1ccc2nc(-c3ccccc3NC(C)=O)c(=O)[nH]c2c1 28.6%
CCCOc1ccc2ccccc2c1/C=C1\SC(=O)NC1=O -9.84%
Nc1nc(SCC(=O)Nc2ccccc2Sc2ccc(Cl)cc2)n[nH]1 19.6%
C[C@@H]1CN([C@H](C)CO)C(=O)c2cc(-c3ccccc3)cnc2O[C@H]1CN(C)C(=O)Cc1ccccn1 -7.93%
CN(C)CCNC(=O)c1cccc2c(-c3ccc(F)c(F)c3)coc12 20.9%
O=C(CSc1nnc(-c2ccco2)n1-c1ccccc1)Nc1c(Cl)cc(Cl)cc1C(=O)O 9.43%
O=C(/C=C/c1cccs1)c1ccc(NC(=O)c2cccc(Br)c2)cc1 -11.5%
COC(=O)/C=C/c1cnc2ccccc2c1 -0.261%
CCC(=O)Nc1ccnc(-c2cccnc2)n1 22.6%
CC(c1ccccc1)N1C(=O)NC(NC(=O)c2cccnc2)(C(F)(F)F)C1=O (stereo unspecified) 7.53%
CCC(=O)Nc1cccc(C(=O)/C=C/c2ccccc2)c1 -64.7%
Cc1ccc2oc(Nc3nc(C)c(C)c(C)n3)nc2c1 -3.44%
O=C(CCS(=O)(=O)c1ccc(Cl)cc1)Nc1nccs1 12.8%
OC[C@H]1[C@H](c2ccc(C#CC3CCCC3)cc2)[C@@H]2CN(CCC(F)(F)F)CCCCN12 -58%
COc1ccc(CN(C)C[C@@H]2Oc3ccc(NS(=O)(=O)c4c(C)noc4C)cc3C(=O)N([C@@H](C)CO)C[C@@H]2C)cc1 38%
C[C@H]1CCCCO[C@H](CN(C)Cc2ccncc2)[C@@H](C)CN([C@@H](C)CO)C(=O)c2cc(NS(=O)(=O)c3ccccc3)ccc2O1 -16.6%
O=C1C=CCCN1C(=O)/C=C/c1cccc(C(F)(F)F)c1 -79.7%
COc1ccc(C#Cc2ccc([C@H]3[C@@H](CO)N4CCCCN(C(=O)Nc5ccc(F)cc5)C[C@H]34)cc2)cc1 -94.6%
C[C@@H]1CN([C@@H](C)CO)C(=O)Cc2cc(NC(=O)C3CCCCC3)ccc2O[C@@H]1CN(C)Cc1ccc(Cl)c(Cl)c1 31.6%
CC(C)CC#Cc1ccc([C@H]2[C@H](CO)N3C(=O)CN(C(=O)Nc4cc(F)ccc4F)C[C@@H]23)cc1 -34.3%
O=C(COC(=O)c1cc[n+]([O-])cc1)Nc1cccc(Cl)c1Cl 18.2%
Cc1c(Cl)cccc1Nc1ncccc1C(=O)O -8.63%
Cc1noc(C)c1NC(=O)N(C)C[C@H]1OCCCC[C@@H](C)Oc2ccc(NC(=O)Cc3ccccc3)cc2C(=O)N([C@@H](C)CO)C[C@@H]1C -3.05%
C[C@@H]1CN([C@H](C)CO)C(=O)c2cc(NS(=O)(=O)c3cccs3)ccc2O[C@@H]1CN(C)S(=O)(=O)c1ccc(F)cc1 2.7%
Cc1ccc(S(=O)(=O)N[C@@H]2CC[C@@H](CCNC(=O)c3ccccc3F)O[C@H]2CO)cc1 6.51%
O=C(CSc1nc2ccc(Cl)cc2[nH]1)c1ccc2c(c1)OCO2 6.16%
Cn1c(=O)c2cc(S(=O)(=O)NCCC(=O)NCc3ccccc3Cl)ccc2n(C)c1=O 4.26%
CCOc1ccc2nc(NCCCNC(=O)c3cc(OC)c(OC)c(OC)c3)c(C#N)cc2c1 -5.62%
O=C(COc1ccc(Br)cc1)NCCNC(=O)c1cccnc1 71.5%
CCCNC(=O)c1ccc(COc2ccc(Cl)cc2)o1 0.816%
Cc1cc(OCC(=O)NNC(=O)c2cnccn2)cc(C)c1Cl -4.82%
O=C(C[C@@H]1C[C@@H]2c3cc(NC(=O)Nc4ccccc4F)ccc3O[C@@H]2[C@H](CO)O1)NCc1ccc(Oc2ccccc2)cc1 9.89%
CCc1cc2c(N3CCN(c4nnc(CC)s4)CC3)ncnc2s1 -4.99%
COc1ccc(-c2ccc(C3[C@@H]4CN(Cc5cc(OC)cc(OC)c5)C[C@H]3N4)cc2)cc1 (stereo partly specified) -98.7%
COc1cccc(-c2ccc(C3[C@H]4CNC[C@@H]3N4Cc3ccc4c(c3)OCO4)cc2)c1 (stereo partly specified) -12.3%
O=C(Nc1ccccc1)C1=C(c2ccccc2)S(=O)(=O)CCS1(=O)=O -95.9%
Cn1nc(-c2ccccn2)nc2c(=O)n(C)c(=O)nc1-2 -108%
COc1cc(C(=O)N2CCN(S(=O)(=O)c3cccc(F)c3)CC2)ccc1OCC(=O)N1CCOCC1 15.1%
CN(C)c1ccc(C=C2SC(=S)NC2=O)cc1 -60.6%
CCOC(=O)/C(C#N)=C1/C(=O)N(Cc2ccccc2)c2ccccc21 36.9%
CC(=O)c1coc2c1cc(O)c1ccccc12 -14.2%
CCOCCn1c(N2CCN(c3ccccc3)CC2)nc2c1c(=O)n(C)c(=O)n2C 3.02%
CSc1nc2c(c(=O)[nH]c(=O)n2C)n1Cc1ccccc1 -24.9%
C/C=C/Cn1c(SCc2ccc(Cl)cc2)nc2c1c(=O)[nH]c(=O)n2C -18.2%
CCn1c(Oc2ccccc2F)nc2c1c(=O)n(C)c(=O)n2C -23%
CCOCCCNc1nc2c(c(=O)n(C)c(=O)n2C)n1CCCc1ccccc1 41%
Cn1c(=O)c2c(ncn2CC(=O)O)n(C)c1=O -6.17%
CC(C)CN1CCN(C(=O)COC(=O)c2ccc(S(C)(=O)=O)c([N+](=O)[O-])c2)CC1 -74.6%
CCC(=O)N[C@H]1CC[C@H](CC(=O)OC)O[C@H]1CO -20.6%
CCCc1ccc(C(O)c2ncc(-c3cccc(F)c3)[nH]2)cc1 (stereo unspecified) 9.11%
COc1ccc(S(=O)(=O)Nc2ccc3c(c2)C(=O)N([C@H](C)CO)C[C@@H](C)[C@H](CN(C)C(=O)Nc2ccc(C(F)(F)F)cc2)OCCCC[C@@H](C)O3)cc1 -7%
O=C(OCc1nnc(-c2ccccc2)o1)C1=COCCO1 5.96%
C=CCn1c(SCc2c(C)noc2C)nc2ccccc2c1=O -6.19%
C[C@@H]1CN([C@@H](C)CO)S(=O)(=O)c2ccc(-c3ccccc3)cc2O[C@@H]1CN(C)C(=O)c1ccccc1F -30%
CCn1c(C(C)NC(=O)c2ccccc2C)n[nH]c1=S (stereo unspecified) 26%
COc1ccc(C#Cc2ccc([C@H]3[C@@H](CO)N4CCCCN(C(=O)Nc5ccccc5)C[C@H]34)cc2)cc1 -91% [at 21 µM]
O=C(Cn1ncc(Cl)c(Cl)c1=O)NC(=O)NC1CCCCC1 -38.6%
CO[C@@H]1CN(C)C(=O)c2cc(NC(C)=O)ccc2OC[C@H](C)N(Cc2cc(F)ccc2F)C[C@H]1C 9.55%
N#C/C(=C/c1ccc(OCc2ccc(C(=O)O)cc2)c(Br)c1)c1cccc(F)c1 24.4%
C[C@H]1CN([C@@H](C)CO)S(=O)(=O)c2ccc(Br)cc2O[C@@H]1CN(C)S(=O)(=O)c1ccccc1F 35.6%
CCN(C[C@@H]1N[C@@H](CO)[C@H]1c1ccc(-c2ccc(F)cc2)cc1)C(=O)CN(C)C -2.97% [at 21 µM]
COc1ccccc1C#Cc1ccc([C@H]2[C@H](C#N)N(C(=O)C3CCCC3)[C@H]2CO)cc1 -92%
O=S(=O)(c1ccc(Cl)cc1)c1snnc1-c1ccccc1 -91.3%
Clc1ccc(-c2csc(N3CCSCC3)n2)cc1 28.4%
